# Out of some 50,000 compounds screened, about 800 (1.6%) showed an effect of 50% or more. This is one part of a sample in which strong results are shown more often than they occur.
# Biological target: Bcl-2-like protein 10 (Homo sapiens) (UniProt Q9HD36)
# Assay: TR3 peptide-Bcl-B binding displacers, biochemical primary FP assay, phenotype converters (AID 1240);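 also: 0% = Bcl-B with tracer peptide and DMSO and 100% = tracer peptide lacking Bcl-B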
# Settings: GST-Bcl-B / FITC-TR3 peptide fluorescence polarization; stronger effect = higher value; compound at 3.75 mg/L
# Sequence of Bcl-2-like protein 10 (Homo sapiens) (Q9HD36 whole entry, looked up): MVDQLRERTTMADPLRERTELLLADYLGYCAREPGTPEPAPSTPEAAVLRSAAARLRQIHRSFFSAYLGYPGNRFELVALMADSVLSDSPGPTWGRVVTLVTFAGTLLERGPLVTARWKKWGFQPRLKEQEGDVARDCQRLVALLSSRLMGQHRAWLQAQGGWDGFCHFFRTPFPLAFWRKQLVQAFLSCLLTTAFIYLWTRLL
row,Compound,displacement [%]
1,O=S(=O)(Nc1ccc(O)cc1)c1cc(Cl)ccc1Cl,-0.2
2,O=C(N/N=C/c1ccc(Cl)cc1)c1ccc(O)cc1,-1.1
3,O=c1/c(=C/c2ccc3c(c2)OCO3)sc2nc3ccccc3n12,69.3
4,Cc1onc(-c2c(Cl)cccc2Cl)c1C(=O)N1CCN(Cc2ccccc2)CC1,0.2
5,CCC(C)c1ccccc1OCCn1cc(/C=C2/SC(=S)NC2=O)c2ccccc21 (stereo not given),128
6,CCOC(=O)c1c(NC(=O)Cc2ccc(Cl)cc2)sc(C(=O)Nc2ccc(OC)cc2OC)c1C,18.5
7,COC(=O)c1ccc(C(=O)OC)c(NC(=O)Cc2ccccc2[N+](=O)[O-])c1,14.7
8,Cc1csc(-c2cc3ccc(OCc4c(F)c(F)c(F)c(F)c4F)cc3oc2=O)n1,6.9
9,COc1cc(/C=C2/C(=N)N3N=C(C(C)C)SC3=NC2=O)cc(Cl)c1OCCOc1ccccc1,-39
10,COC(=O)c1ccc(C2C(C(=O)OC(C)C)=C(C)N=C3SCCC(=O)N32)cc1 (stereo not given),11.3
11,CCOC(=O)C1=C(C)N=C2SCCN2C1c1ccccc1 (stereo not given),-10.4
12,Cc1cc(/C=C2\C(=O)NC(=O)N(c3ccc4c(c3)OCO4)C2=O)c(C)n1-c1cccnc1,136
13,Cc1ccc(C2/C(=C(\O)c3ccccc3)C(=O)C(=O)N2CCCC(=O)O)cc1 (stereo not given),1.4
14,CCc1ccc(C(=O)CC2(O)C(=O)Nc3ccc(Br)cc32)cc1 (stereo not given),2.3
15,COc1ccccc1C/C(N)=N/OC(=O)c1ccc(I)cc1,10.8
16,Cc1ccc(-c2[nH]n3c(=O)cc(-c4ccccc4)nc3c2C)cc1,15.2
17,CC(=O)c1ccc(NC(=O)c2ccoc2C)cc1,94
18,Cc1ccc(-c2ccccc2)n1-c1cccc(C(=O)O)c1,1.2
19,CN1CCN(c2c([N+](=O)[O-])c(=O)n(C)c3ccccc23)CC1,-4.8
20,CCN1C(=O)c2cccc3c(NC(=O)c4ccc(Cl)s4)ccc1c23,11.6
21,CCOC(=O)c1ccc2c3c(onc13)-c1ccccc1C2=O,120
22,CCOC(=O)C1=C(C)N=c2s/c(=C\c3ccc(C)cc3)c(=O)n2C1c1cccc([N+](=O)[O-])c1 (stereo not given),127
23,COC(=O)c1sccc1NC(=O)c1cc(-c2cccs2)nc2ccccc12,60.4
24,Cc1ccccc1C(=O)Nc1cccc(NC(=O)c2ccc(-c3cccc(Cl)c3)o2)c1,0.6
25,Cc1ccc(NC(=O)c2cnn(-c3ccccc3)c2NC(=O)c2ccccc2Cl)cc1C,3.3
26,O=C1/C(=C/c2ccc(-c3cccc([N+](=O)[O-])c3)o2)SC(=S)N1Cc1ccco1,9.9
27,Cc1ccccc1NC(=O)c1c(NC(=O)c2ccccc2C)sc2c1CCCCC2,13

row,Compound,displacement [%]
1,Cc1cccc(OCC(=O)NC(C)c2ccccc2)c1 (stereo not given),-5.2
2,COc1cc(/C=C2/C(=O)NC(=S)N(c3ccccc3)C2=O)ccc1OCc1ccc([N+](=O)[O-])cc1,4
3,CCOc1cc(/C=C2\SC(=S)NC2=O)ccc1OCc1c(C)no[n+]1[O-],117
4,O=C1NC(=S)S/C1=C\c1cn(CCOc2ccccc2F)c2ccccc12,-62.3
5,COc1ccc(/C=C2\C=C(c3ccc(Cl)cc3)OC2=O)cc1C,0.9
6,COC(=O)c1ccc(C(=O)OC)c(NC(=O)COc2cccc(Cl)c2)c1,1.2
7,CCC(=O)Nc1ccc2oc(-c3ccccc3Br)nc2c1,8.7
8,Cc1ccc(/C=C(\C#N)c2nc3ccccc3s2)cc1,88.3
9,O=C(/C=C/c1ccccc1)C1=C(O)C(=O)N(c2ccccc2)C1c1ccccc1F (stereo not given),2
10,O=C1/C(=C/c2ccco2)SC(=S)N1c1ccc(F)cc1,7.9
11,CCN(CC)CCN1C(=O)C(O)=C(C(=O)/C=C/c2ccccc2)C1c1ccc(Br)cc1 (stereo not given),11.4
12,N#Cc1c(-c2ccccc2)cc(-c2ccc(Br)cc2)nc1N,8.8
13,CCN1C(=O)c2cccc3c(NC(=O)c4ccc(S(=O)(=O)N5CCCCCC5)cc4)ccc1c23,88.2
14,O=C(NC(=S)Nc1ccccc1)c1ccccc1,4.7
15,O=C1NC(=O)/C(=C/c2cccnc2)S1,12
16,COc1cccc(/C=C2/N=C(c3ccc(NC(C)=O)cc3)OC2=O)c1,33.2
17,O=[N+]([O-])c1ccccc1-c1ccc(/C=C/c2ccc3ccccc3n2)o1,97.9
18,CC1=C(C#N)c2nc(N)c(C#N)c(C)c2/C1=C\c1cc([N+](=O)[O-])ccc1Cl,0.6
19,COc1ccc(OC)c(C2NC(=S)NC(C)=C2C(=O)OCCc2ccccc2)c1 (stereo not given),3.9
20,CCOC(=O)C1=C(C)N=c2s/c(=C\c3ccc(-c4ccccc4C(=O)O)o3)c(=O)n2C1c1cccc(OC)c1 (stereo not given),-23.4
21,COc1cc(C(=O)Nc2nnc(CC(=O)NCc3ccccc3)s2)cc(OC)c1OC,-14
22,CCOc1cc(/C=C2/SC(N)=NC2=O)ccc1OCc1ccc(F)cc1,-15.9
23,Cc1ccc(N2C(=O)NC(=O)/C(=C/c3cccc(Cl)c3)C2=O)cc1,-8.8
24,CNC(=O)c1c(-c2ccccc2)oc2ccc(O)cc12,10.3
25,COc1cc(/C=c2/sc3nc4ccccc4n3c2=O)cc(Br)c1OCc1ccccc1,1.8
26,CCOC(=O)C1=C(O)/C(=C/c2ccc(Cl)cc2)SC1=Nc1ccc([N+](=O)[O-])cc1,-7.6
27,Cc1sc2ncn(/N=C/C=C3\N(C)c4ccccc4C3(C)C)c(=O)c2c1C,75.7

row,Compound,displacement [%]
1,COc1ccc(OC)c(/C=C/C(=O)Oc2cc(C)cc(C)c2)c1,11.8
2,O=c1ccc([N+](=O)[O-])ccc1Nc1ccccn1,58.1
3,N#C/C(=C\c1ccc(-c2cccc(C(F)(F)F)c2)o1)c1ccc(Cl)cc1,-15.3
4,Cc1ccc(-n2cnc3sc(C)c(C)c3c2=O)cc1,-0.9
5,COc1ccc(/C=C2/C=C(c3ccccc3)OC2=O)cc1,-15.2
6,CCOC(=O)C1=C(O)/C(=C/c2ccc(-c3ccccc3)cc2)SC1=Nc1ccc(OC)cc1,-6
7,N/C(=N\OC(=O)c1ccc(Cl)c([N+](=O)[O-])c1)c1ccccc1,-3.2
8,Cc1cc(/C=C2\C(=O)NC(=O)N(c3ccc4c(c3)OCO4)C2=O)c(C)n1-c1cccc([N+](=O)[O-])c1,52.7
9,CC(=O)c1ccc2c3c(onc13)-c1ccccc1C2=O,2.4
10,Cc1oc2cc(OCC(=O)OCc3ccccc3)ccc2c(=O)c1-c1nc2ccccc2s1,11.3
11,NC(=O)c1c(NC(=O)Nc2ccc(Cl)cc2)sc2c1CCCC2,0.8
12,COc1ccc(C2CC(=O)C3=C(C2)Nc2ccccc2NC3c2cccc3ccccc23)cc1OC (stereo not given),1.8
13,O=C1/C(=C\c2cccc(Br)c2)SC(=S)N1c1cccc(C(F)(F)F)c1,18.2
14,O=C(Cn1c2ccccc2c(=O)c2ccccc21)N/N=C/c1cc([N+](=O)[O-])ccc1N1CCCC1,73.6
15,O=C1NC(=O)/C(=C\c2cc3c(cc2[N+](=O)[O-])OCO3)S1,6.8
16,Cc1ccccc1OCC(=O)N1N=C(c2ccc(F)cc2)CC1(O)C(F)(F)F (stereo not given),-4.5
17,COc1ccc(/C=C2/N=C(c3ccc(C)cc3)OC2=O)cc1Br,127
18,O=C(O)C(Cc1ccccc1)N1C(=O)/C(=C/c2ccc(Br)cc2)SC1=S (stereo not given),11.6
19,Cc1ccc(/C=C/C(=O)Nc2cccc([N+](=O)[O-])c2)o1,10.1
20,O=C(O)CSCCCN1C(=O)c2cccc3cccc(c23)C1=O,8
21,O=c1[nH]c(=O)n(-c2cccc(C(F)(F)F)c2)c(O)c1C=C1C=CC=N1,6.3
22,CCC1CCc2c(sc(NC(=O)C3CCCC3)c2C(N)=O)C1 (stereo not given),-1.5
23,CC1(C)Cc2ccccc2C(/C(=N\O)C(=O)c2ccccc2)=N1,13.1
24,COc1ccc(/C(O)=C/c2nc3ccccc3[nH]c2=O)cc1,6.8
25,O=C1c2ccccc2C(=O)c2c1cccc2S(=O)(=O)Nc1ccc(Cl)cc1,9.5
26,O=C(c1ccc2nc3c4ccccc4c4ccccc4c3nc2c1)N1CCOCC1,18.3
27,Cc1[nH]c(=O)c(C(=O)/C=C/c2ccccc2Cl)c2c1CCCC2,11

row,Compound,displacement [%]
1,COc1ccc(Cl)cc1C(=O)Nc1ccc(C)cc1C,10.1
2,Cc1ccc(NC(=O)COC(=O)c2ccn(C)n2)cc1,13.5
3,Cc1ccc(C)c(NC(=O)c2c(-c3ccccc3Cl)noc2C)c1,9.9
4,Cc1cc(C)n(C2CC(=O)N(c3ccccc3)C2=O)n1 (stereo not given),0.8
5,COc1ccc(C/C(N)=N/OC(=O)c2ccccc2Cl)cc1,-0.1
6,COc1ccc(CN2CCN(Cc3ccncc3)CC2)c(OC)c1,-16.7
7,CCOC(=O)c1c(NC(=O)C2CCCO2)sc(C(=O)N(CC)CC)c1C (stereo not given),-4
8,O=C1NC(=O)N(c2ccccc2)C(=O)/C1=C\c1ccc(-c2ccccc2Cl)o1,42.6
9,CCc1ccc(-n2c(C)cc(/C=C3/SC(=S)NC3=O)c2C)cc1,63
10,Cc1cc(C)cc(OCC(=O)N2CCN(c3ccc([N+](=O)[O-])cc3)CC2)c1,-3.5
11,COc1ccc(OC)c(/C=C2/SC(=S)N(CNc3cccc(Cl)c3)C2=O)c1,57
12,Cc1cc(C(=O)N/N=C/c2ccc(Br)c([N+](=O)[O-])c2)n[nH]1,5.2
13,CC(NC(=O)CN(c1cccc(C(F)(F)F)c1)S(C)(=O)=O)c1ccccc1 (stereo not given),0.7
14,COc1cc(C)nc(Nc2nc(C)c3ccc(C)cc3n2)n1,13.2
15,Cc1ccc(-c2nc3cc(Cl)ccc3o2)cc1NC(=O)c1ccc2c(c1)OCCO2,102
16,O=C1NC(=S)N/C1=C\c1ccc(Oc2ccc([N+](=O)[O-])cn2)cc1,101
17,O=Cc1ccc(/C=C2/SC(=S)N(Cc3ccccc3)C2=O)cc1,10.5
18,CCOc1ccc2noc3c2c1C(=O)c1ccccc1-3,123
19,CCc1c(C)nc(N)nc1N1CCCC1,13.1
20,CCOC(=O)c1c(NC(=O)c2ccc(Cl)cc2Cl)sc(C)c1C,6.1
21,Cc1cc(C)nc(SCC(=O)NN=C2CCCCCC2)n1,3.9
22,COc1ccc(OC)c(/C=C2/C=C(c3ccccc3)OC2=O)c1,-24.5
23,COc1ccccc1N1CCN(C(=O)COc2ccc(Cl)cc2C)CC1,-4.5
24,Cc1cccc(N2C(=O)S/C(=C/c3ccc(N(C)C)cc3)C2=O)c1,95.7

# Source: PubChem BioAssay AID1240 (Sanford-Burnham Center for Chemical Genomics, 2008)
